Results filed as inconclusive are left out. Calls of active or inactive are those of the source. How the source made its calls, unless noted: active means hit-call score of the fitted dose curve at least 0.9, where 1 is the maximum; inactive means score below 0.9.
Experiments:
[1] = BSK_BT_Bcell_Proliferation: Viability Assessment in the BioMAP Diversity Plus: BT Assay for B cell Proliferation (AID 2284227); conditions: primary human B cells with PBMC
Summary of the method: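 Human B cells co-cultured with PBMC were dosed with test chemicals and relative cell number was quantified by SRB staining at 72 h. Cells were fixed in 10% TCA, stained with 0.1% SRB and read at 560 nm. Activity was fitted in the positive direction against DMSO.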

[2] = read-out: Interleukin 6 (IL6), IL6 (gene 3569); test: BSK_BT_xIL6: BioMAP Diversity Plus: BT Assay for Interleukin 6 (IL6) Biomarker Activity (AID 2284228); conditions: primary human B cells with PBMC
Summary of the method: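 Human B cell plus PBMC co-culture exposed to test chemical for 24 h; secreted IL-6 quantified by Luminex xMAP bead assay. Activity fitted in the positive direction against DMSO as negative control and baseline.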

[3] = read-out: Tumor necrosis factor (Homo sapiens) (UniProt P01375); test: BSK_BT_xTNFa: BioMAP Diversity Plus: BT Assay for Tumor necrosis factor alpha (TNF-alpha) Biomarker Activity (AID 2284230); conditions: primary human B cells with PBMC
Summary of the method: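 B cells with PBMC in co-culture, dosed and sampled at 24 h; secreted TNF-alpha measured by Luminex xMAP bead assay. Activity fitted in the gain direction against DMSO as negative control and baseline.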

[4] = read-out: Vascular cell adhesion molecule 1 (VCAM1), VCAM1 (gene 7412); test: BSK_MyoF_VCAM1: BioMAP Diversity Plus: MyoF Assay for Vascular cell adhesion molecule 1 (VCAM1) Biomarker Activity (AID 2284231); conditions: primary human lung fibroblasts
Summary of the method: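 Primary human lung fibroblasts were dosed with test chemical for 24 h, then cell-surface VCAM-1 was measured by ELISA. Activity was fitted in the positive direction against DMSO as negative control and baseline.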

[5] = UKN4_HCS_LUHMES_cell_viability: Viability Assessment in the University of Konstanz (UKN) Leist Lab Neurite Outgrowth Assay in human LUHMES cells (UKN4) (AID 2284232)
Summary of the method: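 Measured in replated, 2-day-differentiated LUHMES cells treated 24 h; stained 30 min with H-33342 and calcein-AM before high-content imaging.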

[6] = UKN2_HCS_IMR90_cell_viability: Viability Assessment in the University of Konstanz (UKN) Leist Lab Neural Crest Cell Migration Assay in human induced IMR90 Pluripotent Stem Cells (UKN2) (AID 2284233);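 further: cells exposed to compound for 24 h after a 24 h migration phase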
Summary of the method: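 Viability read as calcein-AM fluorescence by high-content imaging, Hoechst co-stain, 30 min. Human iPSC (IMR90) neural crest cells had migrated 24 h into stopper-defined gaps before 24 h chemical exposure. Fitted bidirectionally relative to DMSO.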

[7] = TAMU_HCS_1.5hr_SingleDonor1434_Cytotoxicity: Cytotoxicity Assessment using High-content Screening (HCS) Fluorescent Imaging for the Texas A&M University (TAMU) 1.5-hr Human Induced Pluripotent Stem Cell (iPSC)-derived Cardiotoxicity Assay (AID 2284234; active means hit-call score of the fitted dose curve at least 0.9, where 1 is the maximum)
Summary of the method: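 Nuclear counts from Hoechst 33342 imaging define cytotoxicity here, with EC10 (10% cell-count loss relative to DMSO) as point of departure. iPSC cardiomyocytes received 0.2-100 uM test chemical in 0.5% DMSO for 1.5 h at 37 C.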

[8] = TAMU_PeakParms_SingleDonor1434_QT: Texas A&M University (TAMU) 1.5-hr Human Induced Pluripotent Stem Cell (iPSC)-derived Cardiomyocytes Calcium (Ca+2) Flux Assay for Cardiotoxicity: QT (decay-rise ratio) (AID 2284235; active means hit-call score of the fitted dose curve at least 0.9, where 1 is the maximum)
Summary of the method: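 Decay/rise ratio of calcium-flux fluorescence scored after 90 min exposure (37C) of donor 1434 iPSC cardiomyocytes to 0.2–100 uM (0.5% DMSO). Beat-cessation and severe-notch points removed; POD is EC05, a 5% rise over DMSO.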

Chain of Tumor necrosis factor (Homo sapiens) (P01375 whole entry, looked up): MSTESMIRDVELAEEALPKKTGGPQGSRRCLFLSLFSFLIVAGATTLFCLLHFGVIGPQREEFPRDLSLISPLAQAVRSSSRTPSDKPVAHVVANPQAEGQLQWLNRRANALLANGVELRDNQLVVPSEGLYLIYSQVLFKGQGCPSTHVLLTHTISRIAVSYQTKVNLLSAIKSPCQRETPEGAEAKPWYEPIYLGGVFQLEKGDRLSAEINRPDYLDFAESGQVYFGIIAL

O=C1OC2(c3ccccc31)c1ccc(O)c(Br)c1Oc1c2ccc(O)c1Br
outcome [1]: inactive
outcome [2]: inactive
outcome [3]: inactive
outcome [4]: inactive

CC(C)(N=C=O)c1cccc(C(C)(C)N=C=O)c1
outcome [1]: inactive
outcome [2]: inactive
outcome [3]: inactive
outcome [4]: inactive

CC(=O)Nc1ccc(C(=O)CCl)cc1
AC50 [1]: 5.39 µM (active)
AC50 [2]: 3.46 µM (active)
AC50 [3]: 8.47 µM (active)
AC50 [4]: 23.9 µM (active)

c1ccc(CCc2ccccc2)cc1
outcome [1]: inactive
outcome [2]: inactive
outcome [3]: inactive
AC50 [4]: 31 µM (active)

CC(=O)c1c(C)c([N+](=O)[O-])c(C(C)(C)C)c([N+](=O)[O-])c1C
outcome [1]: inactive
outcome [2]: inactive
outcome [3]: inactive
outcome [4]: inactive

CC(=O)C1(C)CC2=C(CCCC2(C)C)CC1C (stereo not given)
AC50 [1]: 34.7 µM (active)
AC50 [2]: 28.5 µM (active)
AC50 [3]: 30.3 µM (active)
AC50 [4]: 12.1 µM (active)

CCN(CC)C(=O)N(CC)CC
outcome [1]: inactive
outcome [2]: inactive
outcome [3]: inactive
outcome [4]: inactive

c1ccc2cc(Nc3ccc(Nc4ccc5ccccc5c4)cc3)ccc2c1
outcome [1]: inactive
AC50 [2]: 1.12 µM (active)
outcome [3]: inactive
outcome [4]: inactive

C=C(C)[C@H]1CC=C(C)C(=O)C1
outcome [1]: inactive
outcome [2]: inactive
outcome [3]: inactive
outcome [4]: inactive

Clc1cc(Cl)c(-c2c(Cl)c(Cl)cc(Cl)c2Cl)cc1Cl
outcome [1]: inactive
outcome [2]: inactive
outcome [3]: inactive
AC50 [4]: 2.76 µM (active)

IC(I)I
outcome [1]: inactive
outcome [2]: inactive
outcome [3]: inactive
outcome [4]: inactive

CCC(C)c1cc([N+](=O)[O-])cc([N+](=O)[O-])c1OC(=O)OC(C)C (stereo not given)
AC50 [1]: 26.7 µM (active)
AC50 [2]: 30.4 µM (active)
AC50 [3]: 33.5 µM (active)
AC50 [4]: 8.46 µM (active)

COc1ccc(CCN2CCC(Nc3nc4ccccc4n3Cc3ccc(F)cc3)CC2)cc1
AC50 [1]: 5.84 µM (active)
AC50 [2]: 3.52 µM (active)
AC50 [3]: 7.19 µM (active)
AC50 [4]: 5 µM (active)

CS(=O)(=O)c1ccc(C2=C(c3ccccc3)C(=O)OC2)cc1
outcome [1]: inactive
outcome [2]: inactive
outcome [3]: inactive
outcome [4]: inactive

CCCCN(CCCC)C(=O)N(CCCC)CCCC
AC50 [1]: 31.4 µM (active)
AC50 [2]: 29 µM (active)
AC50 [3]: 30.3 µM (active)
AC50 [4]: 10.5 µM (active)

CC1(C)C2=CCCC(C)(C)[C@]23CC[C@H]1C3
outcome [1]: inactive
outcome [2]: inactive
outcome [3]: inactive
AC50 [4]: 31.9 µM (active)

O=C1c2ccccc2C(=O)c2c(O)ccc(O)c21
AC50 [1]: 11.8 µM (active)
AC50 [2]: 0.0172 µM (active)
AC50 [3]: 11 µM (active)
outcome [4]: inactive

C=C(C)C(=O)OCCOCCOCCOC(=O)C(=C)C
outcome [1]: inactive
outcome [2]: inactive
outcome [3]: inactive
outcome [4]: inactive

COc1ccc(OC)c(N=Nc2c(O)ccc3ccccc23)c1
outcome [1]: inactive
outcome [2]: inactive
outcome [3]: inactive
AC50 [4]: 9.05 µM (active)

CCCCCC(C=O)=Cc1ccccc1
outcome [1]: inactive
outcome [2]: inactive
outcome [3]: inactive
AC50 [4]: 34.2 µM (active)

CC(C)(C)CC(C)(C)c1ccc(OCCOCC[N+](C)(C)Cc2ccccc2)cc1
AC50 [1]: 5 µM (active)
outcome [2]: inactive
AC50 [3]: 5 µM (active)
AC50 [4]: 8.24 µM (active)

Oc1c(Cl)cc(Cl)c(Cl)c1Cc1c(O)c(Cl)cc(Cl)c1Cl
AC50 [5]: 18.3 µM (active)
AC50 [6]: 3.18 µM (active)
AC50 [7]: 14.9 µM (active)
outcome [8]: inactive

COCCOCCOCCO
outcome [6]: inactive

CC(C)NCC(O)COc1ccc(CC(N)=O)cc1 (stereo not given)
outcome [8]: inactive
